“And” between values parts separate entries of the source, which are not always exact repeats. Equal values may be shown once. Records with an inconclusive call do not appear. The source holds several records for some structures; these can differ, active in one and inactive in another. The source made the active and inactive calls. Unless noted, calls come from the whole dose curve; as a rule, active = well fitted curve in the direction sought with a large enough effect; inconclusive = small, poorly fitted or top-dose-only effect, or another doubt; inactive = no such curve, though single readings can be large; an effect the other way counts as inactive or inconclusive.

Experiment [1] in a line: qHTS assay for small molecule agonists of the antioxidant response element (ARE) signaling pathway (AID 651741; active = well fitted activation curve with a large enough effect in the signal ratio; the % refers to the signal ratio; note: potency is the fitted concentration of half-maximal effect; for activation: % of control where 0% means no effect). A digest of the protocol:
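HepG2 ARE-bla cells plated at 2,000 cells/well and incubated 5 h at 37 C/5% CO2 received 23 nL compound in DMSO. After 16 h at 37 C, LiveBLAzer B/G FRET substrate was applied for 2 h at room temperature and fluorescence read.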
(In general: qHTS replaces the single test concentration by a dilution series.)

The nature of experiment [2]: qHTS assay for small molecule activators of the p53 signaling pathway (AID 651743; active = well fitted activation curve with a large enough effect in the signal ratio, not every such curve was filed as active; the % refers to the signal ratio; note: series mostly up to about 92 µM; % of control where 0% means no effect). The note with it: HCT-116 p53RE-bla, beta-lactamase FRET ratio, 16 h; activation: stronger effect = higher value. A digest of the protocol:
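HCT-116 p53RE-bla, 4,000 cells/well; 5 h settle; cpd/DMSO 16 h, 37 C; LiveBLAzer B/G 2 h RT; fluorescence intensity.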

A short description of experiment [3]: qHTS assay for small molecule activators of the nuclear factor-kappa B (NF-kB) signaling pathway (AID 651749; active = well fitted activation curve with a large enough effect in the signal ratio; the % refers to the signal ratio; note: series mostly up to about 77 µM; % of control where 0% means no effect). The note with it: NF-kB-bla ME-180 cells, beta-lactamase FRET ratio, 16 h; stronger effect = higher value. A digest of the protocol: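 Incubation lasted 16 hr at 37C in 5% CO2 after 23 nL compound addition to ME-180 NF-kB-bla cells. Activation appears as beta-lactamase-mediated FRET loss.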

A short description of experiment [4]: qHTS assay for environmental chemicals that activate the Aryl hydrocarbon Receptor (AhR) signaling pathway (AID 651777). For activation: % of control where 0% means no effect. Note: nearly all actives have a fitted effect of over 15% in size. Note: potency is the fitted concentration of half-maximal effect. Particulars: 1A2-DRE human hepatoma cells, luciferase, 24 h; activation: stronger effect = higher value. A digest of the protocol:
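Stable CYP1A2 promoter/DRE-luciferase human hepatoma line treated 24 hr; One-Glo luminescence, 30 min RT.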

Experiment [5] addresses Peroxisome proliferator-activated receptor alpha (Homo sapiens) (UniProt Q07869). In words: qHTS assay for small molecule agonists of the peroxisome proliferator-activated receptor alpha (PPARalpha) signaling pathway (AID 651778). Note: % of control where 0% means no effect. The note with it: PathHunter PPARalpha complementation, chemiluminescence, 6 h; stronger effect = higher value. A digest of the protocol: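 Enzyme-fragment complementation assay in which ligand-bound PPARalpha translocates and forms an active enzyme that generates chemiluminescence. Cells were plated overnight, exposed to compound for 6 hr at 37 C, and then given detection reagent for 60 min at room temperature.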

Experiment [6] can be described thus: qHTS assay for small molecule agonists of the antioxidant response element (ARE) signaling pathway measured by Nrf2-dependant transcriptional activity (AID 720636; active = well fitted curve in the direction sought with a large enough effect in the repeat runs; an effect the other way counts as inactive or inconclusive;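 note: HepG2 cells with an ARE-driven luciferase reporter; % of control where 0% means no effect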). A digest of the protocol:
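Reporter gene assay, HepG2 ARE-luc: 16 hr compound, 37 C, 5% CO2; read-out luciferase luminescence.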

The nature of experiment [7]: qHTS assay for small molecule disruptors of the mitochondrial membrane potential - 1 hr assay (AID 651754; calls by dose curve; note: nearly all actives have a fitted effect of over 35% in size; note: potency is the fitted concentration of half-maximal effect). A digest of the protocol: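 HepG2 cells, attached overnight at 37C, were exposed to compound or DMSO vehicle for 1 hr at 37C, 5% CO2, then stained with Mito-MPS dye for 30 min. Red aggregate versus green monomer fluorescence reports membrane potential.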
The nature of experiment [8]: qHTS assay for small molecule disruptors of the mitochondrial membrane potential - 5 hr assay (AID 651755; calls by dose curve; note: nearly all actives have a fitted effect of over 40% in size; note: potency is the fitted concentration of half-maximal effect). A digest of the protocol: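 HepG2 cells (2,000/well), attached overnight, exposed to compound 5 hr at 37C, then Mito-MPS dye 30 min. Fluorescence read for monomers (490/535 nm) and aggregates (540/590 nm).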
Experiment [9] has as its target Tumor necrosis factor (Homo sapiens) (UniProt P01375). The experiment can be described thus: qHTS assay to identify small molecules that stimulate Tumor Necrosis Factor-alpha (TNF-alpha) secretion (AID 651757; active = well fitted curve in the direction sought with a large enough effect in the signal ratio; the % refers to the signal ratio; note: 0% is about no effect). A digest of the protocol:
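THP-1 cells were exposed to compounds for 17 hrs at 37 C, after which secreted TNF-alpha was measured by homogeneous HTRF (TR-FRET) using cryptate- and XL665-labeled anti-TNF-alpha antibodies, read after 3 hr at room temperature.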

Experiment [10] is described as follows: qHTS assay to identify small molecules that stimulate interleukin-8 (IL-8) secretion (AID 651758; active = well fitted activation curve with a large enough effect in the signal ratio; the % refers to the signal ratio; note: potency is the fitted concentration of half-maximal effect; for activation: 0% is about no effect). A digest of the protocol:
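THP-1 cells (2000/well) exposed to compound 16 h at 37 C; secreted IL-8 then detected by HTRF with cryptate- and XL665-labelled anti-IL-8 antibody pair after 1-3 h at room temperature.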

The target in experiment [11] is Nuclear receptor ROR-gamma (Homo sapiens) (UniProt P51449). In words: qHTS assay for small molecule antagonists of the retinoid-related orphan receptor gamma (ROR-gamma) signaling pathway (AID 651802). Note: nearly all actives have a fitted effect of over 60% in size. Note: potency is the fitted concentration of half-maximal effect. A digest of the protocol:
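CHO cells carrying TET-inducible ROR-gamma and an ROR response element–luciferase reporter were exposed to compound, then induced with doxycycline. After 16hr at 37C, luminescence was read; lower signal indicates antagonism.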

Experiment [12] is described as follows: qHTS assay for small molecule antagonists of the retinoid-related orphan receptor gamma (ROR-gamma) signaling pathway - cell viability counter screen (AID 720652; active = well fitted curve in the direction sought with a large enough effect in the repeat runs; an effect the other way counts as inactive or inconclusive;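 note: series mostly up to about 92 µM; compound exposure lasted 16 hr before ATP read; % is set by controls: 0 for no effect and ±100 for the full control effect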). A digest of the protocol:
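Counter screen in CHO cells carrying TET-inducible ROR-gamma and an ROR response element-luciferase reporter; cells plated 5 hr, compound pinned, doxycycline added, then 16 hr at 37 C. Viability read as intracellular ATP by CellTiter-Glo luminescence.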

Nuclear receptor ROR-gamma (Homo sapiens), sequence (P51449 whole entry, looked up): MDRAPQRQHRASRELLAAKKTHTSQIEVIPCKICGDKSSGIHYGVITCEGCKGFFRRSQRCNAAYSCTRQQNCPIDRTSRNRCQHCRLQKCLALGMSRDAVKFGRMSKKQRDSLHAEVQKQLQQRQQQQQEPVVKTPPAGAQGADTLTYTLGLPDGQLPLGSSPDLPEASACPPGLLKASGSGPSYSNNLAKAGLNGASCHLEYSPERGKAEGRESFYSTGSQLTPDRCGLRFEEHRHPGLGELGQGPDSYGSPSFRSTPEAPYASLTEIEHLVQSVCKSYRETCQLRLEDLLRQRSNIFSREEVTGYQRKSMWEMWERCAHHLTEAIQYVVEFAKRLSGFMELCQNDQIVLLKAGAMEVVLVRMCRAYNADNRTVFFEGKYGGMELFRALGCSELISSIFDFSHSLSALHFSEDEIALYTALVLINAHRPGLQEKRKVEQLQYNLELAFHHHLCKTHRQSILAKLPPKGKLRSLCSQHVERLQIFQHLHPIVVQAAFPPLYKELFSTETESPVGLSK
Tumor necrosis factor (Homo sapiens), sequence (P01375 whole entry, looked up): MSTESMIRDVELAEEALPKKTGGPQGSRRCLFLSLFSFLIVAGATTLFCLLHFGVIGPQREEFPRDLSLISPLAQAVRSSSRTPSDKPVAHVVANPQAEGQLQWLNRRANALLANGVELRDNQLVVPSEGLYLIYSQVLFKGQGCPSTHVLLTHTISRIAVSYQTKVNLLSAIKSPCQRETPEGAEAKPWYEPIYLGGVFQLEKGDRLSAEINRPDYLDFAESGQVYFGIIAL
Peroxisome proliferator-activated receptor alpha (Homo sapiens), sequence (Q07869 whole entry, looked up, the tested form may be a part): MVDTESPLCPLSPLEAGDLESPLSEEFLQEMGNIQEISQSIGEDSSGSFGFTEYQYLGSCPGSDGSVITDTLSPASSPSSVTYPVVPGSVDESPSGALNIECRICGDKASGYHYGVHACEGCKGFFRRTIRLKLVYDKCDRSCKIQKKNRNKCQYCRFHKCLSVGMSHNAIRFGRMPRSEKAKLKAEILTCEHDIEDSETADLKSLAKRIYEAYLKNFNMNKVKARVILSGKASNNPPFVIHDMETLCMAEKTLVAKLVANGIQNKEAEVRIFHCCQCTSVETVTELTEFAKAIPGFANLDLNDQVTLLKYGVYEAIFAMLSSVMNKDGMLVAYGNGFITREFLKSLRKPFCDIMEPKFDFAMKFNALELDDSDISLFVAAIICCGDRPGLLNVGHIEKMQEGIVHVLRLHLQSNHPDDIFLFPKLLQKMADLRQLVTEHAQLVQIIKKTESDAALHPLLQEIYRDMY

On to `CCOP(=O)(OCC)O/C(=C/Cl)c1ccc(Cl)cc1Cl`, for which the Potency is 30.6 µM (active) in experiment [1] and 50.1 µM (active) in [4]. The activation in experiment [2] is -2.13% (inactive) and -0.49% (inactive); in [3], -2.44% (inactive) and -1.58% (inactive); in [4], 3.76% (inactive). Further, the max response in experiment [5] was -3.2% (inactive) and -2.2% (inactive). For the same molecule, in [6], the Potency result is “inactive”.

On to `S=C=S`, for which the Potency entry in [1], in experiment [7], in experiment [8], in experiment [10], in experiment [11] and in [6] was “inactive” each time. Further, the Potency entry in experiment [12] was “inactive”. In addition, the activation in experiment [2] is -0.789% (inactive); in experiment [3], -0.146% (inactive); in [4], 0.646% (inactive). In experiment [9], the molecule was called inactive.

`CC(C)(C)c1cc(O)ccc1O`: the activation in experiment [2] was -3.68% (inactive) and -3.53% (inactive) and -5.7% (inactive); in experiment [3], -2.1% (inactive) and -2.15% (inactive) and -3.27% (inactive); in experiment [4], 12.6% (inactive) and 10.4% (inactive). The Potency entry in experiment [7], in [8] and in experiment [12] was “inactive” throughout. Besides, in [9], the call was inactive. Moreover, the Potency entry was “inactive and 66.8 µM (active)” in experiment [10]; 16.8 µM (active) and 29.8 µM (active) in experiment [11].

Regarding `ClCC1CO1` (stereo not drawn), the activation in [2] was -3.68% (inactive); in experiment [3], 0.581% (inactive); in experiment [4], -0.99% (inactive). For the same molecule, the Potency entry in experiment [7], in experiment [8], in experiment [10], in experiment [11], in experiment [6] and in experiment [12] was “inactive” in each case. For the same molecule, the result in [9] was inactive.

As to `CCOC(=O)c1ccccc1C(=O)OCC`, the Potency entry in experiment [1], in experiment [10], in experiment [11], in [6] and in experiment [12] was “inactive” each time. Further, the activation in [2] is 4.4% (inactive) and -0.806% (inactive) and -0.919% (inactive); in [3], 1.25% (inactive) and 1.36% (inactive) and -0.459% (inactive). Further, the outcome in [9] was inactive.

Turning to `ClC=C(Cl)Cl`, the Potency result in experiment [1], in experiment [7], in [8], in experiment [11], in experiment [6] and in experiment [12] was “inactive” throughout. Also, the activation in experiment [2] is -0.563% (inactive) and 7.22% (inactive); in experiment [3], -0.987% (inactive) and 0.875% (inactive); in experiment [4], 3.37% (inactive) and -2.62% (inactive). Besides, the result in experiment [9] was inactive.

Turning to `C[C@H]1CCC[C@H](O)CCCCCc2cc(O)cc(O)c2C(=O)O1`, the figures for the activation in experiment [2], in experiment [3] and in experiment [4] were -0.975% (inactive), -0.26% (inactive) and -1.64% (inactive), respectively. Moreover, the Potency is 33.5 µM (active) in experiment [7], 37.6 µM (active) in experiment [8] and 42.2 µM (active) in experiment [11]. For the same molecule, the molecule was classed as inactive in experiment [9]. The Potency result in [6] and in experiment [12] was “inactive” in each case.

For `CCCCCl`, the Potency entry in experiment [1], in experiment [7], in [8], in experiment [11], in experiment [6] and in experiment [12] was “inactive” each time. In addition, the activation in experiment [2] was -4.24% (inactive); in experiment [4] it was -0.771% (inactive). For the same molecule, the molecule was classed as inactive in [9].

As for `O=[N+]([O-])c1ccccc1`, the Potency result in [1], in [7], in experiment [8], in experiment [11], in experiment [6] and in [12] was “inactive” throughout. Further, the activation is 2.6% (inactive) and -2.69% (inactive) in experiment [2]; -0.285% (inactive) and -0.296% (inactive) in experiment [3]; -1.49% (inactive) and 0.199% (inactive) in experiment [4]. Besides, the molecule was classed as inactive in [9].

These data come from PubChem BioAssay (NCATS).
